# Inconclusive results are not listed. Active and inactive are the calls of the source. The call rests on the fitted dose curve; in most records, active means well fitted inhibition curve with a large enough effect; inconclusive means small, poorly fitted or top-dose-only effect, or another doubt; inactive means flat fitted curve, though single readings scatter.
# Assay: Confirmation Concentration-Response Assay for lipid storage modulators: for probe SAR round 2
# Conditions: Drosophila S3 cells, BODIPY lipid droplet fluorescence, 18-24 h
# Text: NIH Molecular Libraries Probe Production Centers Network [MLPCN] NIH Chemical Genomics Center [NCGC] MLPCN Grant: 1 R03 MH085686-01 Assay Submitter (PI): Beller, Mathias; Max-Planck-Institut fur Biophysikalische Chemie NCGC Assay Overview: Storing lipids as a reservoir for energy or the anabolism of elementary metabolites is a common feature of probably all cells and is conserved from bacteria to humans. The universal cellular lipid storage organelle is the so-called lipid storage droplet (LD). Although ubiquitous, LDs share a simple structure composed of a hydrophobic core that harbors the storage lipids, which is shielded by a droplet-specific phospholipid monolayer to which proteins are attached. […]
# We dispensed 4 uL of cells at 1.25 x 10^6 cells/mL into LoBase Aurora COC 1,536-well plates (black walled, clear bottom) with a bottle-valve solenoid-based dispenser (Aurora) to obtain 5,000 cells/well. […] Fluorescence was detected by excitation of the fluorophores with a 488-nm laser on an Acumen Explorer (TTP Lab Tech). […] Cells were detected using channel 3 (575- 640 nm) with 5-um width and 100-um depth filters. The ratio of the total intensity in PMT channel 1 over total intensity of channel 3 was also calculated. […]
smiles,measurement,value
CCC/C=C/C/C=C/C=C/C=N/NN=O,Potency,2810 nM (active)

# Reference: PubChem BioAssay AID504432 (National Center for Advancing Translational Sciences (NCATS), 2011)
